From PubChem BioAssay (NCATS)
Records with an inconclusive call do not appear. Calls of active or inactive are those of the source. Unless noted, calls follow the shape of the dose curve; as a rule, active = well fitted curve in the direction sought with a large enough effect; inconclusive = small, poorly fitted or top-dose-only effect, or another doubt; inactive = no such curve, though single readings can be large; an effect the other way counts as inactive or inconclusive.

Key:
[1] = biological target: Cytochrome P450 3A4 (Homo sapiens) (UniProt P08684); test: qHTS Assay for Inhibitors and Substrates of Cytochrome P450 3A4 (AID 884); also: nearly all actives have a fitted effect of over 50% in size; also: potency is read from the fitted curve at half-maximal effect
Cytochrome P450 3A4 (Homo sapiens), sequence (P08684 whole entry, looked up): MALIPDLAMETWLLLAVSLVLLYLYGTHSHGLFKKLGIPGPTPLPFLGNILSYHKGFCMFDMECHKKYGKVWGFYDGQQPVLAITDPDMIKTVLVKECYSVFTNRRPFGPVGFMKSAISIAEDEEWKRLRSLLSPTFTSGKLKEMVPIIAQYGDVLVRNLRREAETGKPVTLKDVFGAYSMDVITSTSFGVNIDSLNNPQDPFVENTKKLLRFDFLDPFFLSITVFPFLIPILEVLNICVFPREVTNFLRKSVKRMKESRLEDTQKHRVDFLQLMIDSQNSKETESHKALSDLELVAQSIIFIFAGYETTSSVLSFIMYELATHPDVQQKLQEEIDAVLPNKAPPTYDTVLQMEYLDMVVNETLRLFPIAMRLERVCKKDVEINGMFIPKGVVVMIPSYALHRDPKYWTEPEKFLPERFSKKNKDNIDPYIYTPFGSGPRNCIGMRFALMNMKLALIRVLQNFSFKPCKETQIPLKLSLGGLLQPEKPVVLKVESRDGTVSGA
In short: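 Luminescent readout of luciferin produced by CYP3A4 (20 nM) dealkylation of Luciferin-PPXE, 25 uM (its KM). NADPH-driven reaction ran 60 min at RT after 10 min compound preincubation; data scaled to 57 uM ketoconazole as 100% inhibition.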

[2] = tested on: Zika virus NS2B-NS3 protease; test: Primary screen GU AMC qHTS for Zika virus inhibitors (AID 1347154);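 also: 0% = no-inhibitor control and -100% = no-enzyme control; nearly all actives have a fitted effect of over 70% in size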
In short: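 Unlinked Zika NS2B hydrophilic domain–NS3 protease complex at 25 nM in 10 mM Tris-HCl pH 8.0, 0.01% Tween 20, with an AMC peptide substrate. Fluorescence change (340/450 nm) over 15 min at room temperature, normalized to controls, fitted to 4-parameter Hill.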

[3] = Primary qHTS for small molecule stabilizers of the endoplasmic reticulum resident proteome: Secreted ER Calcium Modulated Protein (SERCaMP) assay (AID 1508630); also: % is scaled to controls: 0 for no effect and ±100 for the full control effect
In short: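 The SH-SY5Y reporter protocol was run at 3 concentrations up to 38.3 uM (primary) or 11 concentrations (follow-up): 16 h compound, 100 nM thapsigargin for 4 h, then extracellular luciferase luminescence.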

[4] = biological target: Cytochrome P450 3A4 (Homo sapiens) (UniProt P08684); test: qHTS Assay for Activators of Cytochrome P450 3A4 (AID 885); also: nearly all actives have a fitted effect of over 65% in size
In short: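 Using 20nM recombinant human CYP3A4 in potassium phosphate (200mM), substrate Luciferin-PPXE at 25uM, luminescent luciferin detection followed a 60-min RT NADPH reaction; data scaled to 57 uM ketoconazole.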

[5] = AP1 Signaling Pathway (AID 357; active = well fitted curve in either direction with a large enough effect, not every such curve was filed as active;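 also: ME-180 reporter cells stimulated with EGF at its EC50 level; % is scaled to controls: 0 for no effect and ±100 for the full control effect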); details: ME-180 AP-1-bla reporter, EGF-induced, beta-lactamase ratio, 5 h; at 38 µM (top of the series)
In short: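 Beta-lactamase reporter under AP-1 response element, ME-180 background. Stimulus: EC50 EGF. Compound exposure 5 h, 37 °C. Detection: CCF4, 2.5 h RT, 460/530 nm. Values: AC50 from titration.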

[6] = biological target: Cytochrome P450 1A2 (Homo sapiens) (UniProt P05177); test: p450-cyp1a2 (AID 410; calls by dose curve;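 also: -100% = full effect of reference inhibitor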)
Cytochrome P450 1A2 (Homo sapiens), sequence (P05177 whole entry, looked up): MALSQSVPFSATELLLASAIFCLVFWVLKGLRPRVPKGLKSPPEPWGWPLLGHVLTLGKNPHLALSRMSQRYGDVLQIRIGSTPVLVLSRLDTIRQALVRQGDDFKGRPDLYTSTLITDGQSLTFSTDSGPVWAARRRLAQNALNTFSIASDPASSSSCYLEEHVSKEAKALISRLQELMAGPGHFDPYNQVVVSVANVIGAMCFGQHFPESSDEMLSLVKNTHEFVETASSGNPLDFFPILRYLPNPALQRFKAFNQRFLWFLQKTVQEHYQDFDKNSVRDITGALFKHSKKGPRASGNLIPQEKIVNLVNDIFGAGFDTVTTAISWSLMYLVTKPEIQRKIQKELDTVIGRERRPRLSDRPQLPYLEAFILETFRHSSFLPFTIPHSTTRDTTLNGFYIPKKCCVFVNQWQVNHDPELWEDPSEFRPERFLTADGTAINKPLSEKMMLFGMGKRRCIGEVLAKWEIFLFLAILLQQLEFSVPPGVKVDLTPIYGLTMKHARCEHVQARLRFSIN
In short: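 20nM CYP1A2, 100uM Luciferin-ME (=Km), 100mM KPO4; cpd 10 min RT; +NADPH regen, 60 min RT; stop/detect 20 min; luminescence. Normalized to furafylline 57 uM = full inhibition.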

[7] = NFAT Signaling Pathway (AID 444; active = well fitted curve in either direction with a large enough effect, not every such curve was filed as active;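 also: carbachol stimulus at about its EC50 of 1 µM final; % is scaled to controls: 0 for no effect and ±100 for the full control effect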); details: Jurkat NFAT-bla M1, carbachol, beta-lactamase ratio, 5 h; at 38 µM (top of the series)
In short: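 Jurkat cells with NFAT-driven β-lactamase reporter and co-expressed M1 receptor, stimulated with carbachol (final 1 uM, ~EC50), compound titration, 5 h at 37 °C. CCF4 loaded 1 h at RT; 460/530 nm ratio gave %activity and AC50.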

[8] = Stat Signaling Pathway (AID 446; active = well fitted curve in either direction with a large enough effect, not every such curve was filed as active;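 also: ME-180 cervical cancer cells given 40 pM IL-6 alongside compound; SIE-controlled beta-lactamase reporter measured as 460/530 nm FRET emission ratio; % is scaled to controls: 0 for no effect and ±100 for the full control effect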); details: ME-180 (cervical carcinoma) SIE beta-lactamase reporter, IL-6 stimulated, 5 h; at 38 µM (top of the series)
In short: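 Overnight-plated ME-180 cells bearing a STAT Inducible Element beta-lactamase reporter; 5 h co-exposure to compound and 40 pM IL-6; values normalized to 300 pM IL-6 and 125 nM JAK inhibitor controls.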

[9] = biological target: Glucocorticoid receptor (Homo sapiens) (UniProt P04150); test: GR-GFP Redistribution (AID 450;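 active = compounds whose dose series gives a full or clear partial fitted curve of increased nuclear translocation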; also: potency is read from the fitted curve at half-maximal effect); details: U2OS GR-GFP nuclear translocation, laser cytometry, 2 h
Glucocorticoid receptor (Homo sapiens), sequence (P04150 whole entry, looked up, the tested form may be a part): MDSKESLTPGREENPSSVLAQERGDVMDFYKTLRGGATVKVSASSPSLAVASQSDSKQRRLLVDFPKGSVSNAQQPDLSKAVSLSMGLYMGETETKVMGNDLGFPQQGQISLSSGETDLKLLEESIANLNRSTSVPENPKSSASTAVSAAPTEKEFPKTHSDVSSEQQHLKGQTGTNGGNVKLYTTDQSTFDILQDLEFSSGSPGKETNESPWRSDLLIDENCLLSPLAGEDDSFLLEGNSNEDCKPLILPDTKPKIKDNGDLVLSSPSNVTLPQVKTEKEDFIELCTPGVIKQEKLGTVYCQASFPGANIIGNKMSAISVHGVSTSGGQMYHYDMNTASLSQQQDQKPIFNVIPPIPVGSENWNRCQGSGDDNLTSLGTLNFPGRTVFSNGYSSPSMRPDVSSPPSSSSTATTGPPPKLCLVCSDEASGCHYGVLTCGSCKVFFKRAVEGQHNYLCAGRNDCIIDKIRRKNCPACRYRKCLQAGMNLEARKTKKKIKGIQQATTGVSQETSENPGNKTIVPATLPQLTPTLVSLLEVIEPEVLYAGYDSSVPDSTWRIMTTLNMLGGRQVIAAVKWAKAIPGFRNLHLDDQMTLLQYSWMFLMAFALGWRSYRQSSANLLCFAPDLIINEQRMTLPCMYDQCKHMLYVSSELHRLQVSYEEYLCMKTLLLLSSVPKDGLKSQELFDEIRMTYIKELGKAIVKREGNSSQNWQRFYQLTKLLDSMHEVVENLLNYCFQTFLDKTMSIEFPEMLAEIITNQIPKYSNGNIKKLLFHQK

[10] = biological target: Glucocorticoid receptor (Homo sapiens) (UniProt P04150); test: GR-EFC Redistribution (AID 451; calls by dose curve; also: potency is read from the fitted curve at half-maximal effect); details: CHO-K1 GR-EFC translocation, beta-gal luminescence, 2 h
In short: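 CHO-K1 cells expressing nuclear EA and GR-ED fragments of b-gal; compounds titrated up to 46 uM final, 2 h at 37 C. GR nuclear translocation read as complemented b-gal luminescence after 1 h RT detection.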

[11] = biological target: Mitogen-activated protein kinase 10 (Mus musculus) (UniProt Q61831); test: JNK3 AlphaScreen Assay (AID 530; active = well fitted curve in either direction with a large enough effect, not every such curve was filed as active)
In short: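 HepG2 lysate (IL-1b/TNFa pre-activated) + biotin-GST-cJun 1-79 + anti-pSer73 cJun; cpd titration, 15 min RT; ATP 10 uM start; Tris pH 7.6, MgCl2, DTT, vanadate; beads in EDTA buffer; AlphaScreen.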

[12] = biological target: 3',5'-cyclic-AMP phosphodiesterase 4B (Homo sapiens) (UniProt Q07343); test: qHTS Assay for Inhibitors of PDE-IV (AID 607; active = well fitted activation curve with a large enough effect in the main read-out, with a control signal flat, not every such curve was filed as active; also: % of control where 0% means no effect)
3',5'-cyclic-AMP phosphodiesterase 4B (Homo sapiens), sequence (Q07343 whole entry, looked up): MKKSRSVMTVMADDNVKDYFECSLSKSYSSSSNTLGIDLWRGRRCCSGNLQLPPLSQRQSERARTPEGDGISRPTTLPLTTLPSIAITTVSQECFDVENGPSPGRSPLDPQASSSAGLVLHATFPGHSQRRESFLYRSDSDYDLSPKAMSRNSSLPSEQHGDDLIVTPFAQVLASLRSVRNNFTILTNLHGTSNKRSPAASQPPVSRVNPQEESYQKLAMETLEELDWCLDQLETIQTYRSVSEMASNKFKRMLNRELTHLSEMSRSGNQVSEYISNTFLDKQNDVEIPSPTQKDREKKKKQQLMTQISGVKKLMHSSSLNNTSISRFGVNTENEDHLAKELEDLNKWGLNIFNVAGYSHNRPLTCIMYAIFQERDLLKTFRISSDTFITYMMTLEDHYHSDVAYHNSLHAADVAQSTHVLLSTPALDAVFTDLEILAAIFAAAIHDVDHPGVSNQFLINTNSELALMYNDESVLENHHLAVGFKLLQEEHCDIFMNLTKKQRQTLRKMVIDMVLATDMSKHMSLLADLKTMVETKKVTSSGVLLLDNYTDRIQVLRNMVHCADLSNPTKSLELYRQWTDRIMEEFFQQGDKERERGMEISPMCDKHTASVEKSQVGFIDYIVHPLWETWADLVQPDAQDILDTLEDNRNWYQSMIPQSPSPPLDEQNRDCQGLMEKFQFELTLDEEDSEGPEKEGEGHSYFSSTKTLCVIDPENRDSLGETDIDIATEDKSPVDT
In short: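 Live HEK293 cells with a modified cyclic nucleotide-gated (CNG) channel report intracellular cAMP via membrane-potential dye fluorescence (ex 535/em 590 nm). Endogenous PDE-IV was targeted. Compounds were tested at up to 22.9 uM final; RO 20-1724 100 uM served as control.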

[13] = biological target: Guanine nucleotide-binding protein G(i) subunit alpha-1 (Homo sapiens) (UniProt P63096); test: qHTS Assay for Inhibitors of RGS12 GoLoco Motif Activity (Green Fluorophore) (AID 879);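 also: 0% = labeled peptide with Gαi1 and full inhibition = labeled peptide alone without protein; negative values mean loss of peptide binding seen as reduced polarization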
Guanine nucleotide-binding protein G(i) subunit alpha-1 (Homo sapiens), sequence (P63096 whole entry, looked up): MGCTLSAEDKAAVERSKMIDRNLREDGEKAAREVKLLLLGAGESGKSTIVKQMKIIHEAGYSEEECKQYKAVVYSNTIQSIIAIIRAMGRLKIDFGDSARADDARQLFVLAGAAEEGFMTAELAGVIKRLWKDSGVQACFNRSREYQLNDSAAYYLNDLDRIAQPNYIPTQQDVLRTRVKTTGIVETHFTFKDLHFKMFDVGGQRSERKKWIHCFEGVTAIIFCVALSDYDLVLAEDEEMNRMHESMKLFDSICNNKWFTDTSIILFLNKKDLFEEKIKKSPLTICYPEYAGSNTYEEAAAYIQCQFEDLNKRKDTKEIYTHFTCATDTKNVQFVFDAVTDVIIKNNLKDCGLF
In short: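 A drop in FITC polarization marked displacement of the FITC-tagged RGS12 GoLoco peptide (10 nM) from Gαi1 (50 nM). Compounds were incubated 10 min at room temperature in Tris pH 7.5 buffer containing 150 mM NaCl, 0.1 mM GDP and 0.05% NP40; unlabeled peptide titration served as control.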

[14] = biological target: Cytochrome P450 2C9 (Homo sapiens) (UniProt P11712); test: qHTS Assay for Inhibitors and Substrates of Cytochrome P450 2C9 (AID 883); also: % is scaled to controls: 0 for no effect and ±100 for the full control effect; nearly all actives have a fitted effect of over 60% in size
In short: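 Human CYP2C9 (10nM) with Luciferin-H at 100uM (its KM) in 25mM KPO4; compound preincubated 10 min at 37C, then NADPH regeneration for 60 min at 37C. Luciferin read by luminescence after detection reagent; normalized to 57uM sulphaphenazole as full inhibition.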

[15] = biological target: Cytochrome P450 2D6 (Homo sapiens) (UniProt P10635); test: qHTS Assay for Inhibitors and Substrates of Cytochrome P450 2D6 (AID 891); also: potency is read from the fitted curve at half-maximal effect; nearly all actives have a fitted effect of over 60% in size
In short: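 Luminescent read-out of luciferin formed by 5 nM human CYP2D6 demethylating 30 uM Luciferin-ME EGE (Km level) over 60 min at room temperature after NADPH regeneration addition. Data normalized to full inhibition by 1.43 uM quinidine.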

[16] = biological target: Pyruvate kinase (Leishmania mexicana) (UniProt Q27686); test: qHTS Validation Assay for Inhibitors of Leishmania Mexicana Pyruvate Kinase (AID 945);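 also: 0% = DMSO only neutral control wells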
Pyruvate kinase (Leishmania mexicana), sequence (Q27686 2-499 E452W): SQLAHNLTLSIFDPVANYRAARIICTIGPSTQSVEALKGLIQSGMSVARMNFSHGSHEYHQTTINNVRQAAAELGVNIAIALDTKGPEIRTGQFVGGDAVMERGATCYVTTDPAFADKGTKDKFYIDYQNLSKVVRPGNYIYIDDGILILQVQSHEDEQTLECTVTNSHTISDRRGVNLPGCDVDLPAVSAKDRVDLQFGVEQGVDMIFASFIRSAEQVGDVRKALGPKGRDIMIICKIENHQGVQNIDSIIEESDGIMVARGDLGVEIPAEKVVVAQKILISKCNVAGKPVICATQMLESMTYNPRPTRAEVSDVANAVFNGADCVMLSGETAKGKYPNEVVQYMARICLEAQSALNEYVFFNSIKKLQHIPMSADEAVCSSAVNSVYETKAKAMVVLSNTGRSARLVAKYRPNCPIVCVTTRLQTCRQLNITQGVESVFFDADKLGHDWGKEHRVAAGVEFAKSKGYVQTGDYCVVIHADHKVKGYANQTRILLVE
In short: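 Pyruvate kinase activity of E451W LmPYK (0.2 nM) was followed as ATP output after 1 h at room temperature with 0.5 mM PEP and 0.1 mM ADP, detected by PKLight luminescence.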

[17] = biological target: Pyruvate kinase PKM (Homo sapiens) (UniProt P14618); test: qHTS Assay for Activators of Human Muscle Pyruvate Kinase (AID 954; active = well fitted curve in the direction sought with a large enough effect, not every such curve was filed as active;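 also: 0% = uninhibited enzyme and -100% = no enzyme or full thiadiazolimine inhibition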)
In short: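 Screening used highly purified human pyruvate kinase M2 under submaximal activity, with PEP at its Km and ADP below Km. After an hour at room temperature, ATP was read by luciferase luminescence.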

[18] = biological target: Alpha-galactosidase A (Homo sapiens) (UniProt P06280); test: Counterscreen for Glucocerebrosidase Inhibitors: qHTS Assay for Human alpha-Galactosidase at pH 4.5 (AID 992); also: 0% is about no effect
Alpha-galactosidase A (Homo sapiens), sequence (P06280 whole entry, looked up): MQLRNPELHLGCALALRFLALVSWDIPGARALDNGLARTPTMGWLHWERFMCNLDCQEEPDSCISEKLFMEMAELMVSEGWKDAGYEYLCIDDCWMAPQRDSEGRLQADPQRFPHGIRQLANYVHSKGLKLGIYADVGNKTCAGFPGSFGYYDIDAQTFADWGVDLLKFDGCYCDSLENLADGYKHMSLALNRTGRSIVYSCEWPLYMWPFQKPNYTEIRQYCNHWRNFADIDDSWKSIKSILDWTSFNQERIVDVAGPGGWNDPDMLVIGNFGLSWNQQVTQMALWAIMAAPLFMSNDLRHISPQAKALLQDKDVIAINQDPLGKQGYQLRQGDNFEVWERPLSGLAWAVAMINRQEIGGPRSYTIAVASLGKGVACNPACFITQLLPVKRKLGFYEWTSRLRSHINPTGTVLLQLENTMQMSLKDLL
In short: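 Each compound is preincubated briefly with 2 nM enzyme before substrate addition (80 uM); plates then sit 20 min at ambient temperature, are quenched with 1M NaOH/1M glycine, and read fluorometrically.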

[19] = biological target: alpha-glucosidase (Oryza sativa, rice) (UniProt Q653V4); test: Counterscreen for Glucocerebrosidase Inhibitors: qHTS Assay for Rice alpha-Glucosidase at pH 5.0 (AID 997);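 also: 0% = full activity with enzyme and -100% = basal without enzyme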
In short: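 Endpoint fluorogenic assay at pH 5.0: compounds (0.7 nM to 77 uM) titrated against 4 nM rice enzyme and 400 uM 4-MU-alpha-glucoside for 20 min at room temperature; NaOH/glycine stop, read ex 365/em 440 nm, Hill-fitted AC50.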

[20] = qHTS Assay for Lipid Storage Modulators (AID 1519; calls by dose curve); details: Drosophila S3 cells, BODIPY lipid droplet/cell ratio, laser cytometry, cells loaded with oleic acid; for activity change, negative = inhibition: at 57.5 µM (top of the series)
In short: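 Cells seeded at 5,000 per well were treated with compounds over a concentration series and loaded with oleic acid (400 uM, as added). Lipid droplet fluorescence (488 nm excitation, 500-530 nm channel) was read by laser-scanning cytometry and normalized to 20 uM Triacsin C.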

[21] = biological target: DNA dC->dU-editing enzyme APOBEC-3G (Homo sapiens) (UniProt Q9HC16); test: qHTS for inhibitors of Vif-A3G interactions: Validation (AID 588379); also: 0% is about no effect
DNA dC->dU-editing enzyme APOBEC-3G (Homo sapiens), sequence (Q9HC16 whole entry, looked up): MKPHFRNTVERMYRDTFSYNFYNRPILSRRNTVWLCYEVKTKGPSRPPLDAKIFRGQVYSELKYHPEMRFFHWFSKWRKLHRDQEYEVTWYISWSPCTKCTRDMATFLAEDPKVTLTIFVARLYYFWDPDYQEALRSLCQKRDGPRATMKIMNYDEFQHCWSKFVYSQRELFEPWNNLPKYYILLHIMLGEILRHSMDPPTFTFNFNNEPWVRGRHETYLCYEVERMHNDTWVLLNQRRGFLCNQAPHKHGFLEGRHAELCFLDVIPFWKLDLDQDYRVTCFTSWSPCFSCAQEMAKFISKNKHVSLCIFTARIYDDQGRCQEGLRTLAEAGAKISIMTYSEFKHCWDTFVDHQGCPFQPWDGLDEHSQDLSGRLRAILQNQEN
In short: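 Yellow fluorescence (Ex 488, Em 500-530) of Vif-coexpressing HeLa A3G-eYFP cells, scanned by Acumen cytometer, reports blocked A3G degradation. Cells plated at 700/well overnight at 37 deg C before compound addition, then a further overnight compound incubation at 37 deg C.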

[22] = biological target: Ubiquitin carboxyl-terminal hydrolase 1 (Homo sapiens) (UniProt O94782); test: Inhibitors of USP1/UAF1: Pilot qHTS (AID 504865);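 also: rhodamine fluorescence freed from ubiquitin-rhodamine substrate followed over time; top concentration of the series differs between compounds; % is scaled to controls: 0 for no effect and ±100 for the full control effect; nearly all actives have a fitted effect of over 35% in size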
Ubiquitin carboxyl-terminal hydrolase 1 (Homo sapiens), sequence (O94782 whole entry, looked up): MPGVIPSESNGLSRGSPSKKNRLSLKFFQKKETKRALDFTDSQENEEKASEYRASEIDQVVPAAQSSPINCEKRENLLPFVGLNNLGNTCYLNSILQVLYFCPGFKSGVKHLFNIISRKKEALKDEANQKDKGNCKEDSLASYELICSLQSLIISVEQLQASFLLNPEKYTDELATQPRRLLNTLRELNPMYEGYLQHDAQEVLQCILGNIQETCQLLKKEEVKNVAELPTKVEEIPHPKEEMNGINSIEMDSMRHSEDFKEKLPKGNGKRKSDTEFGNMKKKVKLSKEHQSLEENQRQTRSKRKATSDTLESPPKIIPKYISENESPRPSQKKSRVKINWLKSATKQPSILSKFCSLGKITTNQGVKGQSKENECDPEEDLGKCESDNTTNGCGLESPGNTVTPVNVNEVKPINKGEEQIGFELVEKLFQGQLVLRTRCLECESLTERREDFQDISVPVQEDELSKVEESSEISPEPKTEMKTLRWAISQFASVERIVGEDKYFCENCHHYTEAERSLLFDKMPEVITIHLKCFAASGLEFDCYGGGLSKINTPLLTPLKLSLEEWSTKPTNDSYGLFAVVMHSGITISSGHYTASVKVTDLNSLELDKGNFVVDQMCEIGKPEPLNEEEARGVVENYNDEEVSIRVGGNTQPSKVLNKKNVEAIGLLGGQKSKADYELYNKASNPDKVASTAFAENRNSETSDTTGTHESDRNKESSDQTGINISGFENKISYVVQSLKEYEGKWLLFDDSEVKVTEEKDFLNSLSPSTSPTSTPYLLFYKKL
In short: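 1nM USP1/UAF1 + cpd, 15 min RT; start w/ Ub-Rho 150nM final; kinetic FL 480/540 nm, 6 reads q60 s. Buffer 50mM HEPES pH 7.8, 0.5mM EDTA, 1mM TCEP, 0.01% Tween-20, 0.1 mg/ml BSA.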

[23] = measured here: cell count channel max response
[24] = measured here: lipid channel max response

CCN(CC)CCCCC1CCN(CC(=O)N2c3ccccc3C(=O)Nc3cccnc32)CC1
inactive: Potency [1] | Potency [2] | Potency [3]

CCOC(=O)C1CSC(Cc2ccc(OCc3ccc([N+](=O)[O-])cc3)cc2)N1 (stereo unspecified)
inactive: Potency [4] | Potency [2] | Potency [3]
active: Potency [1] 15.8 µM

CN1c2cc3c(cc2N=C(c2ccc(C(=O)O)cc2)c2ccccc21)C(C)(C)CCC3(C)C
inactive: Potency [1] | Potency [2] | Potency [3]

CO[C@]1(C2=NCCN2)COc2ccccc2O1
10.7%: max response [20, 24]
inactive: activity change, negative = inhibition [5] -14% | Potency [6] | activity change, negative = inhibition [7] -11% | activity, negative = inhibition [8] 13.6% | Potency [9] > 46 µM | Potency [10] > 46 µM | Potency [11] | Potency [12] | outcome [13] | Potency [14] | Potency [16] | outcome [17] | outcome [18] | outcome [19] | activity change, negative = inhibition [20] 1.12% | Potency [21] | Potency [2]
active: Potency [15] 0.794 µM
8.44%: max response [20, 23]

N[C@@H](C(=O)O)c1ccc(C(=O)O)cc1
10.8%: max response [20, 23]
inactive: Potency [6] | Potency [9] > 46 µM | Potency [10] > 46 µM | Potency [11] | Potency [12] | activity change, negative = inhibition [20] 5.37% | Potency [22] | Potency [21] | Potency [2]
17.4%: max response [20, 24]
